Experimental data reported in PubChem BioAssay AID1159580 (chemical genetic matrix, 2015).
Among all 5,500 compounds or so, about 2,000 (36%) were called active. Inconclusive results (about 18%) are left out. Rule as the data show it: active = normalized growth mostly below about 0.91 (no sharp cut-off); inconclusive = no clear call, values can overlap the other calls; inactive = mostly above about 0.92. The list shows a part of the results.

Experiment: chemical genetic growth profiling, strain panel (AID 1159580);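 also: tested at 20 µM; growth read once vehicle control cultures reached saturation at 30 °C; 1 = growth at the plate median or of vehicle wells; lower values mean less growth of the strain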
Settings: S. cerevisiae deletion strains, growth OD

Measured: normalized growth

NC(=O)c1ccccc1N1CCCCC1
inactive: locus YAL013W, strain DEP1, stronger effect = lower value 1.01 | locus YBR229C, strain ROT2, stronger effect = lower value 0.986 | locus YDL101C, strain DUN1, stronger effect = lower value 0.949 | locus YDR150W, strain NUM1, stronger effect = lower value 0.912 | locus YEL061C, strain CIN8, stronger effect = lower value 1.02 | locus YGR078C, strain PAC10, stronger effect = lower value 0.997 | locus YHR030C, strain SLT2, stronger effect = lower value 0.986 | locus YHR087W, strain rtc3, stronger effect = lower value 1.05 | locus YJL187C, strain SWE1, stronger effect = lower value 1.02 | locus YJR043C, strain POL32, stronger effect = lower value 0.99 | locus YJR075W, strain HOC1, stronger effect = lower value 0.965 | locus YKL190W, strain CNB1, stronger effect = lower value 1.01 | locus YLR039C, strain RIC1, stronger effect = lower value 1.02 | locus YLR058C, strain SHM2 (second series), stronger effect = lower value 1.02 | locus YLR085C, strain ARP6, stronger effect = lower value 1.06 | locus YLR262C, strain YPT6, stronger effect = lower value 1.02 | locus YML094W, strain GIM5, stronger effect = lower value 1.02 | locus YMR219W, strain ESC1, stronger effect = lower value 0.997 | locus YMR263W, strain SAP30, stronger effect = lower value 0.941 | locus YNL128W, strain TEP1, stronger effect = lower value 0.996 | locus YNL153C, strain GIM3, stronger effect = lower value 0.993 | locus YNL298W, strain CLA4 (second series), stronger effect = lower value 0.991 | locus YNL322C, strain KRE1, stronger effect = lower value 0.994 | locus YNR030W, strain Alg12, stronger effect = lower value 1 | locus YOL006C, strain TOP1, stronger effect = lower value 0.991 | locus YPL055C, strain LGE1, stronger effect = lower value 0.998 | locus YPL241C, strain CIN2, stronger effect = lower value 0.994 | locus YPR135W, strain CTF4, stronger effect = lower value 0.907
